The full ranking holds about 8,300 sequences; the median of “log2 fold change of degron read counts, EGFP-low vs EGFP+ sorted cells (limma voom), compound-induced degradation” is about -1.1, and the highest 2% start at about 3.2. The list comes from a sample in which the highest values are over-represented; it also holds similar and randomly drawn sequences.
T1: CRBN, Q96SW2
T1 chain: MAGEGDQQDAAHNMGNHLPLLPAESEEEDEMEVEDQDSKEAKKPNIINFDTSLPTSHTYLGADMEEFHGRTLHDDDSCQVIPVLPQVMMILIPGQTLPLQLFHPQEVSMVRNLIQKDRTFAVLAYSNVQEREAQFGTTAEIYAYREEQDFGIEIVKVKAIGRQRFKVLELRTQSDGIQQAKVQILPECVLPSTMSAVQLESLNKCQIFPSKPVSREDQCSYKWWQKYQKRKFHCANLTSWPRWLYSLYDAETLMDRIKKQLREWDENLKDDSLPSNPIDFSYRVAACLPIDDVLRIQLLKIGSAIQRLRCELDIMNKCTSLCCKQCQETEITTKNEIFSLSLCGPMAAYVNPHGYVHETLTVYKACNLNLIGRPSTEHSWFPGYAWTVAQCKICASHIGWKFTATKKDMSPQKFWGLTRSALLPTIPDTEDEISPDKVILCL

B1: 46F_47M_49E_50V_52G_53A_54F_55F_67L_, Q9UKT9 (peptide)
chain: FMCEVCGAFFTQKGNLLRHIKL
B2: 46F_47C_49N_50Q_52G_53R_54A_55F_67L_, Q9UKT9 (peptide)
chain: FCCNQCGRAFTQKGNLLRHIKL
B3: 46F_47G_49D_50V_52G_53A_54E_55F_67L_, Q9UKT9 (peptide)
chain: FGCDVCGAEFTQKGNLLRHIKL
B4: 46F_47C_49P_50I_52G_53R_54M_55F_67L_, Q9UKT9 (peptide)
chain: FCCPICGRMFTQKGNLLRHIKL
B5: 46F_47Q_49N_50Q_52G_53H_54E_55F_67L_, Q9UKT9 (peptide)
chain: FQCNQCGHEFTQKGNLLRHIKL
B6: 46L_47C_49N_50Q_52G_53F_54W_55C_67L_, Q9UKT9 (peptide)
chain: LCCNQCGFWCTQKGNLLRHIKL
B7: 46F_47Q_49D_50V_52G_53A_54A_55F_67L_, Q9UKT9 (peptide)
chain: FQCDVCGAAFTQKGNLLRHIKL
B8: 46F_47M_49E_50Q_52G_53A_54T_55F_67L_, Q9UKT9 (peptide)
chain: FMCEQCGATFTQKGNLLRHIKL
B9: 46F_47L_49P_50I_52G_53H_54C_55F_67L_, Q9UKT9 (peptide)
chain: FLCPICGHCFTQKGNLLRHIKL
B10: 46F_47E_49P_50I_52G_53R_54G_55F_67L_, Q9UKT9 (peptide)
chain: FECPICGRGFTQKGNLLRHIKL
B11: 46F_47Y_49E_50I_52G_53A_54A_55F_67L_, Q9UKT9 (peptide)
chain: FYCEICGAAFTQKGNLLRHIKL
B12: 46F_47Q_49E_50I_52G_53A_54A_55F_67L_, Q9UKT9 (peptide)
chain: FQCEICGAAFTQKGNLLRHIKL
B13: 46F_47V_49E_50I_52G_53A_54A_55F_67L_, Q9UKT9 (peptide)
chain: FVCEICGAAFTQKGNLLRHIKL
B14: 46F_47I_49E_50I_52G_53A_54A_55F_67L_, Q9UKT9 (peptide)
chain: FICEICGAAFTQKGNLLRHIKL
B15: 46F_47E_49P_50I_52G_53H_54S_55F_67L_, Q9UKT9 (peptide)
chain: FECPICGHSFTQKGNLLRHIKL
B16: 46F_47Y_49E_50Q_52G_53A_54T_55F_67L_, Q9UKT9 (peptide)
chain: FYCEQCGATFTQKGNLLRHIKL
B17: 46F_47S_49E_50I_52G_53A_54Y_55F_67L_, Q9UKT9 (peptide)
chain: FSCEICGAYFTQKGNLLRHIKL
B18: 46F_47Y_49N_50V_52G_53A_54C_55F_67L_, Q9UKT9 (peptide)
chain: FYCNVCGACFTQKGNLLRHIKL
B19: 46F_47K_49P_50Q_52G_53A_54C_55F_67L_, Q9UKT9 (peptide)
chain: FKCPQCGACFTQKGNLLRHIKL
B20: 46F_47Y_49P_50V_52G_53A_54C_55F_67L_, Q9UKT9 (peptide)
chain: FYCPVCGACFTQKGNLLRHIKL
B21: 46F_47W_49P_50V_52G_53A_54C_55F_67L_, Q9UKT9 (peptide)
chain: FWCPVCGACFTQKGNLLRHIKL
B22: 46F_47H_49P_50V_52G_53A_54C_55F_67L_, Q9UKT9 (peptide)
chain: FHCPVCGACFTQKGNLLRHIKL
B23: 46F_47K_49P_50V_52G_53A_54C_55F_67L_, Q9UKT9 (peptide)
chain: FKCPVCGACFTQKGNLLRHIKL
B24: 46F_47L_49P_50V_52G_53A_54C_55F_67L_, Q9UKT9 (peptide)
chain: FLCPVCGACFTQKGNLLRHIKL
B25: 46F_47Q_49P_50Q_52G_53A_54C_55F_67L_, Q9UKT9 (peptide)
chain: FQCPQCGACFTQKGNLLRHIKL
B26: 46F_47N_49P_50V_52G_53A_54C_55F_67L_, Q9UKT9 (peptide)
chain: FNCPVCGACFTQKGNLLRHIKL
B27: 46F_47V_49P_50Q_52G_53A_54C_55F_67L_, Q9UKT9 (peptide)
chain: FVCPQCGACFTQKGNLLRHIKL
B28: 46F_47Q_49P_50V_52G_53A_54C_55F_67L_, Q9UKT9 (peptide)
chain: FQCPVCGACFTQKGNLLRHIKL

Target: T1, CRBN, Q96SW2
Experiment: log2 fold change of degron read counts, EGFP-low vs EGFP+ sorted cells (limma voom), compound-induced degradation; higher = more compound-induced degradation of the degron-EGFP fusion; degrons are variants of IKZF1/3 zinc finger 2; compound dose not given here
Conditions: Jurkat, 18 h
[1] = compound: compound 19 (5-tert-butyl-thalidomide)
[2] = compound: compound 22 (5-morpholino-thalidomide)
[3] = compound: compound 33 (diphenyl IMiD analogue)
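Further: pooled lentiviral library of zinc finger degron-EGFP fusions in mCherry-positive Jurkat cells, FACS-sorted after compound exposure, with degron abundance counted by next-generation sequencing.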

Sequence | log2 fold change of degron read counts [1] | log2 fold change of degron read counts [2] | log2 fold change of degron read counts [3] | log2 fold change of degron read counts (compound: thalidomide)
B1 | -2.24 | -2.24 | 0.504 | -1.37
B2 | -2.96 | -3.3 | -2.71 | -2.65
B3 | -1.81 | -1.82 | -1.14 | -1.84
B4 | -0.211 | -0.371 | 0.994 | 0.267
B5 | -3.09 | -3.12 | -3.48 | -3.28
B6 | -0.952 | -1.34 | -1.18 | -1.07
B7 | 0.909 | 1.9 | 0.606 | 2.84
B8 | -2.84 | -2.15 | 0.0969 | -1.3
B9 | -2.45 | -2.17 | -1.87 | -1.49
B10 | -1.82 | -2.41 | -0.354 | 0.562
B11 | 3.59 | 3.59 | 2.92 | 1.64
B12 | 2.89 | 2.79 | 2.34 | 3.64
B13 | 1.93 | 2.89 | 2.35 | 3.15
B14 | 0.759 | 2.95 | 2.44 | 3.09
B15 | -2.78 | -2.96 | -1.75 | -1.65
B16 | 0.368 | 2.41 | 0.941 | -1.4
B17 | 2.46 | 1.44 | 1.69 | 0.848
B18 | 1.86 | 2.44 | 1.12 | -0.449
B19 | -2.36 | -3 | -3.29 | -2.34
B20 | 3.26 | 3.4 | 2.69 | 1.29
B21 | 3.4 | 3.44 | 2.56 | 1.36
B22 | 2.42 | 2.44 | 2.11 | 0.528
B23 | -0.716 | -1.95 | -2.51 | -0.832
B24 | 0.241 | -0.146 | 1.72 | 1.62
B25 | -1.4 | 0.844 | 0.805 | 3.26
B26 | 1.6 | 0.504 | 1 | -0.0222
B27 | -1.94 | -0.402 | 0.593 | 0.301
B28 | 0.553 | 2.77 | 2.39 | 3.46
